This excerpt belongs to a sample that is enriched for hits.
U2OS ROS induce: raises reactive oxygen species in U2OS cancer cells; hit rate 2% among 46,000; ROS induction (% of piperlongumine), % at 10 µM; U2OS ROS induction, H2DCF-DA fluorescence; in the data active = ROS induction above about 79%, passing the limit was not always enough; inconclusive = no clear call, values can overlap the other calls;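 also: 0% = DMSO vehicle median and 100% = reference compound median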
YB-1 expr inh: YB-1 expression inhibition | U2OS, qRT-PCR YB-1 vs CDIP delta delta Cp, 16 h; hits give high values; zero = DMSO, each unit about twofold | delta delta Cp (YB-1 minus CDIP) (test concentration not listed) | hit rate 0.37% among 30,000 | AID 434959;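 active = delta delta Cp rounded down to an integer at or above 3, about 3 SD of DMSO wells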;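 also: higher means less YB-1 transcript or more CDIP transcript relative to DMSO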
NOMO-1 viab: STK33 inhibitor candidate reducing NOMO-1 cell viability; NOMO-1 AML viability, CellTiter-Glo luminescence, 72 h; inhibition, % (no concentration beside the values); hit rate 7.5% among 37,000; AID 2330; in the data active = inhibition above about 80%; inconclusive = no clear call, values can overlap the other calls
PD-1 reversal: reversal of PD-1 mediated T-cell inhibition | primary human CD4 T cells, PD-L1 beads, CellTiter-Glo 96 h | activation, % (concentration not given with the values) | 29,000 tested, under 10 active | AID 2316; call rule not given here;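 also: 0% = median vehicle wells and 100% = positive control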
MITF inhib: blocks MITF activity | TRPM1 promoter luciferase, luminescence, 24 h | inhibition, % (concentration not given with the values) | hit rate 0.28% among 37,000; in the data active = inhibition above about 85%; inconclusive = no clear call, values can overlap the other calls; inactive = below about 68%;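 also: human melanocyte line stably carrying TRPM1 promoter luciferase reporter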
An asterisk follows results filed as active; ? = inconclusive; . = no result given.

SMILES	U2OS ROS induce	YB-1 expr inh	NOMO-1 viab	PD-1 reversal	MITF inhib
COCCNC(=O)c1c(NC(=O)c2nc(SC)ncc2Cl)sc2c1CCCC2	-1	.	138*	-5	20
C=CCNC(=O)[C@@H]1[C@H]2C(=O)O[C@H](c3ccccc3)[C@H](c3ccccc3)N2[C@H](c2ccccc2OCCO)[C@@]12C(=O)N(C(=O)OCCOC)c1ccc(C#CCCO)cc12	37	-0.21	.	.	.
O=C(c1ccc(Cl)c(Cl)c1)N1CCc2ccccc21	-4	.	.	.	.
Cc1ccc([N+](=O)[O-])cc1NC(=O)C1CCCN(S(=O)(=O)c2ccc(Cl)cc2)C1 (configuration not stated)	11	.	30	0	-7
CC(Oc1ccc(F)cc1)C(=O)Nc1sc2c(c1C(N)=O)CCCC2 (configuration not stated)	.	.	89*	-9	-18
Cc1sc(NC(=O)c2cc(-c3cccnc3)nc3ccccc23)c(C(=O)NC2CCCCC2)c1C	.	.	98*	.	9
Cc1ccc(C(C)C)c(OC(=O)CS(=O)c2ccc(C(F)(F)F)cc2[N+](=O)[O-])c1 (configuration not stated)	?	.	130*	-12	21
C[C@@H]1CN([C@H](C)CO)C(=O)c2cccc(NC(=O)C3CCOCC3)c2O[C@H]1CN(C)Cc1ccc(C(=O)Nc2ccccc2N)cc1	1	0.073	19	1	-15
COc1ccc(NC(=O)Nc2ccc3c(c2)CC(=O)N([C@H](C)CO)C[C@@H](C)[C@@H](CN(C)Cc2ccc(Cl)c(Cl)c2)O3)cc1	9	0.057	115*	-3	-1
CSC(SC)=C(C#N)C(=O)c1cccc(C(F)(F)F)c1	-3	-0.037	123*	-2	11
COc1ccc(NC(=O)Nc2ccc3c(c2)C(=O)N([C@H](C)CO)C[C@H](C)[C@H](CN(C)C(=O)Nc2c(C)noc2C)O3)cc1	8	0.24	-19	2	-10
C[C@@H]1CN([C@@H](C)CO)C(=O)c2cc(NC(=O)Nc3ccc4c(c3)OCO4)ccc2O[C@@H]1CN(C)Cc1ccc2c(c1)OCO2	2	0.015	28	2	-19
c1ccc(-c2nnc(N3CCc4ccccc43)nc2-c2ccccc2)cc1	103*	-0.36	40	0	5
C[C@H]1CN([C@@H](C)CO)C(=O)Cc2cc(NC(=O)Nc3ccc(C(F)(F)F)cc3)ccc2O[C@H]1CN(C)S(=O)(=O)c1ccc(Cl)cc1	34	0.0043	115*	-4	46
C[C@H]1CN([C@@H](C)CO)C(=O)c2cccc(NC(=O)Nc3ccc(C(F)(F)F)cc3)c2O[C@@H]1CN(C)Cc1ccc(Cl)c(Cl)c1	9	-0.012	107*	-5	16
Cc1nc2ccccc2c(=O)n1/N=C/c1ccc(Cl)c(Cl)c1	-10	.	.	.	.
COc1ccc(S(=O)(=O)Nc2ccc3c(c2)CC(=O)N([C@@H](C)CO)C[C@H](C)[C@@H](CN(C)Cc2ccc(C(=O)Nc4ccccc4N)cc2)O3)cc1	2	-0.57	45	-1	6
C[C@@H]1CN([C@@H](C)CO)C(=O)c2cc(NC(=O)Nc3ccccc3)ccc2O[C@H]1CN(C)C(=O)Nc1ccccc1	-5	0.3	2	0	11
CC(C)(C)OC(=O)NC1(/C=N/NC(=O)CCCCCCC(=O)Nc2ccccc2O)CCCC1	28	-0.41	.	.	.
CC(C)CN(CC(C)C)S(=O)(=O)N1CCC(C(=O)N2CCOCC2)CC1	-1	.	.	.	.
O=C(OC1(C#CCN2CCCCC2)CCCCC1)c1ccccc1	19	-0.21	117*	-6	59
COc1c(O[C@@H]2O[C@H](CO)[C@@H](O)[C@H](O)[C@H]2O)cc2c(c1OC)-c1ccc(SC)c(=O)cc1C(NC(C)=O)CC2 (some centres not stated)	1	0.46	-7	1	2
C[C@H]1CN([C@@H](C)CO)C(=O)c2cc(NC(=O)Nc3ccc4c(c3)OCO4)ccc2O[C@H]1CN(C)Cc1ccc2c(c1)OCO2	23	0.2	93*	0	17
CN1CCN(c2ccccc2NC(=O)COc2ccc([N+](=O)[O-])cc2)CC1	?	.	-10	1	-2
CC(C)NC(=O)N(C)C[C@H]1Oc2c(NC(=O)c3ccncc3)cccc2C(=O)N([C@H](C)CO)C[C@H]1C	-6	-0.84	13	0	4
SMILES	U2OS ROS induce	YB-1 expr inh	NOMO-1 viab	PD-1 reversal	MITF inhib
COc1ccc(NC(=O)Nc2ccc3c(c2)CC(=O)N([C@@H](C)CO)C[C@H](C)[C@H](CN(C)Cc2ccc(Cl)c(Cl)c2)O3)cc1	4	-0.39	113*	2	15
C[C@@H]1CN([C@@H](C)CO)C(=O)c2cccc(NC(=O)c3nc4ccccc4s3)c2O[C@@H]1CN(C)CC1CCCCC1	14	0.44	117*	-12	-16
C[C@@H]1CCCCO[C@H](CN(C)CC2CCCCC2)[C@@H](C)CN([C@H](C)CO)C(=O)c2cc(NC(=O)Nc3ccc(C(F)(F)F)cc3)ccc2O1	95*	-0.26	112*	-14	-12
C[C@H]1CN([C@@H](C)CO)C(=O)c2cc(NS(=O)(=O)c3ccccc3)ccc2O[C@H]1CN(C)Cc1ccc(C(F)(F)F)cc1	5	-0.061	33	-2	-4
C[C@H](CO)N1C[C@H](C)[C@H](CN(C)CC2CCCCC2)Oc2ccc(NC(=O)Nc3ccc(C(F)(F)F)cc3)cc2CC1=O	153*	0.18	128*	-5	22
C[C@H]1CN([C@@H](C)CO)C(=O)c2cc(NC(=O)Nc3ccc(C(F)(F)F)cc3)ccc2O[C@H]1CN(C)Cc1ccc(Cl)c(Cl)c1	1	0.29	107*	0	35
COC(=O)c1c(C)nn(-c2ccccc2)c1-n1c(C)ccc1C	-5	.	.	.	.
COCCOC(=O)N1C(=O)[C@@]2(c3cc(C#CCC(C(=O)OC)C(=O)OC)ccc31)[C@H](C(=O)N1CCN(c3ncccn3)CC1)[C@H]1C(=O)O[C@H](c3ccccc3)[C@H](c3ccccc3)N1[C@@H]2c1ccccc1OCCO	80*	0.49	.	.	.
C[C@H](CO)N1C[C@H](C)[C@H](CN(C)Cc2ccc3c(c2)OCO3)Oc2c(NC(=O)Nc3ccc(F)cc3)cccc2C1=O	3	0.039	55	-1	17
O=C1O[C@H](c2ccccc2)[C@H](c2ccccc2)N2[C@H]1[C@@H](C(=O)N1CCN(c3ncccn3)CC1)[C@]1(C(=O)Nc3ccc(C#CC4(O)CCCCCC4)cc31)[C@H]2c1ccccc1OCCO	147*	-0.086	.	.	.
O=C(Cn1c(-c2cccs2)cc2ccccc21)NC1CCCCC1	115*	.	.	.	.
Clc1ccc(-c2nc(N3CCCCC3)c3ccccc3n2)cc1	-1	.	.	.	.
CN(C)/C=C/C(=O)c1ccc2c(c1)CCC(C)(C)O2	-21	-0.26	121*	0	9
NC(=NCc1ccc(Cl)cc1Cl)NC(=O)c1nc(Cl)c(N)nc1N	8	0.09	120*	.	-2
Cc1cccc(NC(=O)CSc2nnc(-c3cccnc3)n2-c2ccccc2)c1C	-12	.	12	1	2
C=CCN(CC=C)S(=O)(=O)c1ccc(C(=O)Nc2ccccc2-c2nc3ccccc3[nH]2)cc1	36	.	.	.	.
C[C@H]1CN([C@@H](C)CO)C(=O)c2cc(NC(=O)CCN3CCOCC3)ccc2O[C@H]1CN(C)S(=O)(=O)c1ccccc1	-6	-0.1	1	.	7
C=C[C@@]12COC(=O)C(=C)[C@@H]1[C@@H](O)[C@H](C(=C)C(=O)OC)[C@@H](O)C2	25	-0.27	83*	-10	-22

Source: PubChem BioAssay (Broad Institute)
